Sampled rows, rich in hits. Any-hit rate of the full collection: about 3.5%.
ATG4B inh: inhibitors of human ATG4B cysteine protease. ATG4B cleavage of LC3-PLA2, NBD-HPC fluorescence, 1 h. inhibition, % at 8.33 µM. 340,000 tested, 0.51% active; in the data active means inhibition above about 40%
Target sequence (Q9Y4P1 whole entry, looked up): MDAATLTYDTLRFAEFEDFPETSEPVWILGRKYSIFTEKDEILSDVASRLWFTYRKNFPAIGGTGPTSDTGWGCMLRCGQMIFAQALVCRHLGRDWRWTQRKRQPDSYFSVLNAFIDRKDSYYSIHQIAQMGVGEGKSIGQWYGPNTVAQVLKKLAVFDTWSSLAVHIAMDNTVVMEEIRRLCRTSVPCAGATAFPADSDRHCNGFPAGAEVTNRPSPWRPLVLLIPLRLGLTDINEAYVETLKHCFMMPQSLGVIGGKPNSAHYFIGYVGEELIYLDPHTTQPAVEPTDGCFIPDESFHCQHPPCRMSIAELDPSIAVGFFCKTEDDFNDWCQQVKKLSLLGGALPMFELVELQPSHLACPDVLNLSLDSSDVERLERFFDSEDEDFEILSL
M1 PAM: potentiates human M1 receptor response to acetylcholine | CHO-K1 hM1, Fluo-8 calcium fluorescence, ACh EC20; 0% = ACh EC20, 100% = maximal ACh | activation, % at 3 µM | 360,000 tested, 0.088% active; in the data active means activation above about 19%, passing the limit was not always enough
CHRM1 agonist: activates human CHRM1 receptor. P11229. CHO-K1 hM1, Fluo-8 calcium fluorescence, agonist mode; 0% DMSO, 100% acetylcholine EC100. activation, % at 3 µM. 360,000 tested, 0.33% active;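 active means activation above the run's mean compound activation plus 3 SD, cut at about 16% in these data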;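 further: peak over basal fluorescence ratio within a 140 s kinetic read after compound addition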
Myeloid diff MLP: compounds promoting myeloid differentiation; ER-HoxA9 myeloid progenitors, lysozyme-GFP differentiation, flow cytometry; calls only at 10 µM; 360,000 tested, 1% active; AID 624256;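 active means normalized GFP-positive differentiation at or above the plate's own cutoff, the solvent-only control mean plus 3 SD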;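 further: cells exposed to compound for four days before flow analysis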
SKN-1 inh: C. elegans SKN-1 inhibition; C. elegans VP596 Pgst-4::GFP/RFP ratio, acrylamide-induced, 24 h; inhibition, % at 21.8 µM; 360,000 tested, 0.49% active;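 active means interference check ratio from 0.5 to 1.5 plus GFP to RFP signal ratio inhibition reaching or exceeding a fixed threshold, cut at about 30% in these data, passing the limit was not always enough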
M1 antag: blocks human M1 muscarinic receptor; P11229; CHO-K1 hM1, Fluo-8 calcium fluorescence, ACh EC80 antagonist; inhibition, % at 3 µM; 360,000 tested, 1.3% active;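 active means percent inhibition above its own plate's cutoff, namely the mean of that plate's compound wells plus 3 SD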;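 further: peak over basal fluorescence ratio during 140 s after agonist addition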
Hits are given with their value.

For C/C(O)=c1/c(=O)nc2cccc3c2=c1c1ccccc1c3=O the results were ATG4B inh inactive, M1 PAM inactive, CHRM1 agonist inactive, Myeloid diff MLP inactive, SKN-1 inh inactive and M1 antag inactive.
`COc1ccc(NS(=O)(=O)c2ccc(-c3coc(C)n3)cc2)cc1OC` gave ATG4B inh inactive, M1 PAM inactive, CHRM1 agonist inactive, Myeloid diff MLP inconclusive, SKN-1 inh inactive and M1 antag 63.
Cc1ccccc1CNC(=O)C1CCCN(c2cnccn2)C1 (stereo not given) was read as ATG4B inh inactive, M1 PAM inactive, CHRM1 agonist inactive, Myeloid diff MLP inactive, SKN-1 inh inactive and M1 antag inactive.
Screening COc1cccc(NC(=O)CCNC(=O)C2CCN(S(=O)(=O)c3ccc(F)cc3)CC2)c1 returned ATG4B inh inactive, M1 PAM inactive, CHRM1 agonist inactive, Myeloid diff MLP inactive, SKN-1 inh inactive and M1 antag inactive.
`CCCCn1c(-c2ccc([N+](=O)[O-])cc2)n[nH]c1=S` gave ATG4B inh inactive, M1 PAM inactive, CHRM1 agonist inactive, Myeloid diff MLP inactive, SKN-1 inh inactive and M1 antag 98.
Screening Cc1ccc(C(=O)CCC(=O)N2CCN(C/C=C/c3ccccc3)CC2)cc1 returned M1 PAM inactive, CHRM1 agonist 24.2, Myeloid diff MLP inactive, SKN-1 inh inactive and M1 antag inactive.
O=C(O/N=C1\CCCc2ccccc21)c1cccc(Cl)c1 was read as ATG4B inh inactive, M1 PAM inactive, CHRM1 agonist inactive, Myeloid diff MLP inactive, SKN-1 inh inactive and M1 antag inactive.
CCC(C)(C)NC(=O)C1CCCN(S(=O)(=O)c2ccc3c(c2)CC(C)N3C(=O)C2CC2)C1 (stereo not given) was read as ATG4B inh inactive, M1 PAM inactive, CHRM1 agonist inactive, Myeloid diff MLP inactive, SKN-1 inh inactive and M1 antag inactive.
Screening C#CCOCCOCCOCCNc1nc(N2CCN(C(=O)CCCCCCCCCCNC(=O)Cn3cc(C[C@@H](C)O)nn3)CC2)nc(N2CCN(C(=O)CCCCCCCCCCNC(=O)[C@@H](CCSC)n3cc(CCO)nn3)CC2)n1 returned ATG4B inh inactive, M1 PAM inactive, CHRM1 agonist inactive, Myeloid diff MLP active, SKN-1 inh inactive and M1 antag inactive.
`CC(C)c1cc(-c2cc(C(=O)NCc3ccccc3)on2)nc(NCC2CC2)n1` gave ATG4B inh inactive, M1 PAM inactive, CHRM1 agonist 29.4, Myeloid diff MLP inactive, SKN-1 inh inactive and M1 antag 34.4.
For O=C1CC(N2CCN(c3ncccn3)CC2)C(=O)N1CCc1ccccc1 (stereo not given) the results were ATG4B inh inactive, M1 PAM inactive, CHRM1 agonist inactive, Myeloid diff MLP inactive, SKN-1 inh inactive and M1 antag inactive.
Screening COc1ccc(CN(C)c2ncnc(N)n2)cc1 returned ATG4B inh inactive, M1 PAM inactive, CHRM1 agonist inactive, Myeloid diff MLP inactive, SKN-1 inh inactive and M1 antag inactive.
Screening COc1ccc(-c2cnc3c(c2)C(=O)N([C@H](C)CO)C[C@H](C)[C@H](CN(C)C(=O)Cc2cccnc2)O3)cc1 returned M1 PAM inactive, CHRM1 agonist inactive, Myeloid diff MLP inactive, SKN-1 inh inactive and M1 antag inactive.
`Cc1cc(C)c2cc(C#N)c(N3CCCN(C(=O)c4cnccn4)CC3)nc2c1` gave ATG4B inh inactive, M1 PAM inactive, CHRM1 agonist inactive, Myeloid diff MLP active, SKN-1 inh inactive and M1 antag inactive.
`O=C1C(=O)c2ccc(-c3ccccc3)cc2-c2ccccc21` gave ATG4B inh inactive, M1 PAM inactive, CHRM1 agonist inactive, SKN-1 inh inactive and M1 antag inactive.
`CCn1nnc(-c2ccccc2NS(=O)(=O)c2ccc(S(=O)(=O)N3CCCCCC3)cc2)n1` gave ATG4B inh inactive, M1 PAM inactive, CHRM1 agonist inactive, Myeloid diff MLP inactive, SKN-1 inh inactive and M1 antag inactive.
For Cc1ccc(NC(=S)Nc2ccc(OC(F)F)c(Cl)c2)cc1F the results were ATG4B inh inactive, M1 PAM inactive, CHRM1 agonist inactive, Myeloid diff MLP inactive, SKN-1 inh inactive and M1 antag 24.5.
For COc1ccccc1NC(=O)CN1CCN(CC(=O)Nc2ccc(OCc3ccccc3)cc2)CC1 the results were ATG4B inh inactive, M1 PAM inactive, CHRM1 agonist inactive, Myeloid diff MLP inactive, SKN-1 inh inactive and M1 antag 16.1.
For Cc1[nH]c2ccccc2c1C(=O)COc1ccccc1 the results were ATG4B inh inactive, M1 PAM inactive, CHRM1 agonist inactive, Myeloid diff MLP inactive, SKN-1 inh inactive and M1 antag inactive.
For CC(=O)Oc1cccc2c1C(=O)C1CC=CC(OC(C)=O)C1C2=O (stereo not given) the results were ATG4B inh inactive, M1 PAM inactive, CHRM1 agonist inactive, Myeloid diff MLP inactive, SKN-1 inh inactive and M1 antag inactive.
Screening CN(Cc1ccccc1)S(=O)(=O)c1ccc(N2CCCC2=O)cc1 returned ATG4B inh inactive, M1 PAM inactive, CHRM1 agonist inactive, Myeloid diff MLP inactive, SKN-1 inh inactive and M1 antag inactive.
For O=C1C2CCCCC2C(=O)N1c1ccc(NC2CCN(Cc3ccccc3)CC2)c([N+](=O)[O-])c1 (stereo not given) the results were ATG4B inh inactive, M1 PAM inactive, CHRM1 agonist inactive, Myeloid diff MLP inactive, SKN-1 inh inactive and M1 antag 48.
For CCN(CC)S(=O)(=O)c1cccc(NC(=O)CNc2cccc(S(=O)(=O)N3CCCC3)c2)c1 the results were ATG4B inh inactive, M1 PAM inactive, CHRM1 agonist inactive, Myeloid diff MLP inconclusive, SKN-1 inh inactive and M1 antag 42.
For CCc1nc2ccc(C(=O)Nc3cccc(NS(C)(=O)=O)c3)cn2c1N(C)CCCc1ccccc1 the results were M1 PAM inactive, CHRM1 agonist inactive, Myeloid diff MLP inactive, SKN-1 inh inactive and M1 antag 41.
COC(=O)C1=C(C)NC(C)=C(C(=O)OC)C1c1ccc(NC(C)=O)cc1 was read as ATG4B inh inactive, M1 PAM inactive, CHRM1 agonist 32.2, Myeloid diff MLP inactive, SKN-1 inh inactive and M1 antag inactive.
`CCOc1ccc(C(=O)NCC(=O)N2CCN(C/C=C/c3ccccc3)CC2)cc1OCC` gave ATG4B inh inactive, M1 PAM inactive, CHRM1 agonist 26.9, Myeloid diff MLP inactive, SKN-1 inh inactive and M1 antag 29.5.
For FC(F)(F)c1ccccc1Cc1c(-c2ccccc2)nc2ccc(Br)cn12 the results were M1 PAM inactive, CHRM1 agonist inactive, Myeloid diff MLP inactive, SKN-1 inh 48.3 and M1 antag inactive.
For CC1CC(C)C[N+](=C2C=C(N3CCCC3)CC(C)(C)C2)C1 (stereo not given) the results were ATG4B inh inactive, M1 PAM inactive, CHRM1 agonist inactive, Myeloid diff MLP active, SKN-1 inh inactive and M1 antag inactive.
For CCc1cccc2c(C(=O)COC(=O)[C@@H]3CC(O)CN3S(=O)(=O)c3ccccc3[N+](=O)[O-])c[nH]c12 (stereo not given in full) the results were ATG4B inh inactive, M1 PAM inactive, CHRM1 agonist inactive, Myeloid diff MLP inactive, SKN-1 inh inactive and M1 antag inactive.

Bioassay records: PubChem BioAssay, several laboratories
